Results filed as inconclusive are left out. The source made the active and inactive calls. Unless noted, calls follow the shape of the dose curve; as a rule, active = well fitted curve in the direction sought with a large enough effect; inconclusive = small, poorly fitted or top-dose-only effect, or another doubt; inactive = no such curve, though single readings can be large; an effect the other way counts as inactive or inconclusive.
Legend:
[1] = test system: Zika virus NS2B-NS3 protease (unlinked complex); assay: Primary screen GU Rhodamine qHTS for Zika virus inhibitors: Unlinked NS2B-NS3 protease assay (AID 1347159); also: nearly all actives have a fitted effect of over 60% in size; also: potency is read from the fitted curve at half-maximal effect; as to activity change, negative = inhibition: % is scaled to controls: 0 for no effect and ±100 for the full control effect
In short: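 Enzyme 25 nM in Tris-HCl pH 8.0 + 0.01% Tween 20; compounds up to 114 microM, 15 min RT dark; + Rhod110 substrate 1.5 microM; read t0 and 15 min; delta fluorescence → % inhibition → 4-parameter Hill fit.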

[2] = qHTS to identify inhibitors of the type 1 interferon - major histocompatibility complex class I in skeletal muscle: primary screen against the NCATS Mechanism Interrogation Plate v5.0 (MIPE) Libary (AID 1347411);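 also: plate controls were vehicle for no effect and reference inhibitor for full effect; nearly all actives have a fitted effect of over 65% in size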
In short: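 HLA-B HiBit myoblasts, dexamethasone-free medium + 4 ng/ml IFN-b, 24 h compound, 11-pt 1:3 from 46 uM final. Readout: Nano-Glo HiBiT lytic luminescence after 10 min lysis, RT.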

CAOV3 = assay: Primary qHTS to identify gynecologic anti-cancer compounds using libraries of approved drugs and bioactive compounds (AID 1345084); settings: Gynecologic cancer cell panel viability, ATPlite luminescence, 48 h; series mostly up to 57.5 µM; also: nearly all actives have a fitted effect of over 55% in size; also: potency is read from the fitted curve at half-maximal effect
In short: (§1)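 In this quantitative HTS, cell killing is estimated from loss of ATP-dependent luciferase light. Cells see five compound concentrations over a 48 h exposure.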

SKOV3 = assay: as above; settings: Gynecologic cancer cell panel viability, ATPlite luminescence, 48 h; series mostly up to 57.5 µM
In short: as §1

[3] = Drug repurposing screens with cells derived from glioblastoma tumor samples (AID 1345199); settings: GBM patient neurospheres viability, ATP luminescence, 48 h; also: % is scaled to controls: 0 for no effect and ±100 for the full control effect; nearly all actives have a fitted effect of over 40% in size
In short: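 Primary testing used CD133+ neurospheres from four GBM patients, seven concentrations, 48 h exposure and ATP-based viability; confirmation added three slower-growing patient lines.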

[4] = target: Cytochrome P450 2D6 (Homo sapiens) (UniProt P10635); assay: Cytochrome P450 family 2 subfamily D member 6 (CYP2D6) small molecule antagonists: luciferase biochemical (cell-free) qHTS assay (AID 1645840; active = well fitted curve in the direction sought with a large enough effect in the repeat runs; an effect the other way counts as inactive or inconclusive; also: nearly all actives have a fitted effect of over 55% in size; also: potency is read from the fitted curve at half-maximal effect)
In short: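 P450-Glo CYP2D6 system: proluciferin substrate converted by enzyme to luciferin, read by luminescence proportional to activity. Enzyme-substrate mix with compound 10 min at room temperature, then NADPH regeneration 1 h before detection reagent.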

[5] = target: Cytochrome P450 2C9 (Homo sapiens) (UniProt P11712); assay: Cytochrome P450 family 2 subfamily C member 9 (CYP2C9) small molecule antagonists: luciferase biochemical (cell-free) qHTS assay (AID 1645842; active = well fitted curve in the direction sought with a large enough effect in the repeat runs; an effect the other way counts as inactive or inconclusive; also: nearly all actives have a fitted effect of over 55% in size; also: potency is read from the fitted curve at half-maximal effect; as to activity change, negative = inhibition: % is scaled to controls: 0 for no effect and ±100 for the full control effect)
In short: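 P450-Glo CYP2C9 system: proluciferin substrate with enzyme in mix containing 0.4% BSA, 10 min at room temperature, then NADPH regeneration solution added and incubated 1 h at 37C. Detection reagent stopped reaction; luminescence read after 20 min as RLU.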

[6] = P-glycoprotein substrates identified in KB-8-5-11 adenocarcinoma cell line, qHTS therapeutic library screen (AID 1346987); also: nearly all actives have a fitted effect of over 65% in size; also: potency is read from the fitted curve at half-maximal effect
In short: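 In this qHTS, P-gp-rich KB-8-5-11 cells received library compounds across a concentration range. Viability was quantified by luminescence after 72 h at 37 degree C.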

[7] = target: Catechol O-methyltransferase (Homo sapiens) (UniProt P21964); assay: Confirmatory Screen for Target Class Profiling of Small Molecule Inhibitors of Methyltransferases (AID 1745852; calls by dose curve; as to activity change, negative = inhibition: % is scaled to controls: 0 for no effect and ±100 for the full control effect); settings: MTase-Glo luminescence, SAH detection, recombinant enzyme; measured here: COMT max response; stronger effect = lower value
[8] = target: Guanidinoacetate N-methyltransferase (Homo sapiens) (UniProt Q14353); assay: as above; settings: activity change, negative = inhibition: at 57.3 µM (top of the series) unless noted
[9] = target: Nicotinamide N-methyltransferase (Homo sapiens) (UniProt P40261); assay: as above; settings: MTase-Glo luminescence, SAH detection, recombinant enzyme; measured here: NNMT max response; stronger effect = lower value
[10] = target: Phenylethanolamine N-methyltransferase (Homo sapiens) (UniProt P11086); assay: as above; settings: MTase-Glo luminescence, SAH detection, recombinant enzyme; measured here: PNMT max response; stronger effect = lower value
NIH3T3 = assay: Cytotoxic Profiling of Annotated Libraries Using Quantitative High-Throughput Screening (AID 1296008); settings: Five cell lines viability, CellTiter-Glo ATP luminescence, 48-72 h; max response: stronger effect = lower value; also: nearly all actives have a fitted effect of over 60% in size; also: potency is read from the fitted curve at half-maximal effect; as to max response: % is scaled to controls: 0 for no effect and ±100 for the full control effect
In short: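 Compounds were pin-transferred onto cells and incubated 48 or 72 hr at 37 degree Celsius, 95% humidity. CellTiter-Glo was added, plates sat 10 min at room temperature, then ATP-coupled luminescence was imaged as the viability read-out.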

[11] = qHTS drug screen for cell cycle checkpoint inhibitors in PARPi-resistant BRCA-mutant ovarian cancer cell lines. (AID 1963452; calls by dose curve); settings: PEO1/OlaR viability, CellTiter-Glo luminescence, 96 h, stronger effect = lower value
In short: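 PEO1, PEO4 and PEO1/OlaR ovarian cancer cells, 600 per well, exposed 96 h at 37C to a dilution series. Viability read by CellTiter-Glo luminescence, normalized to DMSO and empty wells; activity summarized as Z-AUC.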

[12] = Confirmatory screen NINDS Rhodamine qHTS for Zika virus inhibitors (AID 1347161); also: potency is read from the fitted curve at half-maximal effect; nearly all actives have a fitted effect of over 60% in size
In short: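 Aprotinin served as in-plate control. Conditions: 25 nM linked NS2B-NS3, pH 8.0 Tris buffer, titrated compounds, 15 min preincubation and 15 min reaction with 1.5 microM Rhod110 substrate at room temperature.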

[13] = Tertiary RLuc qRT-PCR qHTS assay for Zika virus inhibitors (AID 1347169); also: potency is read from the fitted curve at half-maximal effect; nearly all actives have a fitted effect of over 55% in size
In short: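 Luminescence read-out: live-cell Renilla luciferase substrate applied to infected Vero cells, signal measured after 1-1.5 hrs. Cells had received compound before ZIKV-RLuc (Cambodian strain, MOI 1-2) infection and were incubated 48-72 hrs at 37 degrees C.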

[14] = target: N-terminal Xaa-Pro-Lys N-methyltransferase 1 (Homo sapiens) (UniProt Q9BV86); assay: Confirmatory qHTS for Inhibitors of N-terminal methyltransferase 1 (NTMT1): MTaseGlo Assay (AID 1645874);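 also: luminescence from SAH made as NTMT1 methylates SPKRIA peptide using SAM; 0% = DMSO control and -100% = no-enzyme control; nearly all actives have a fitted effect of over 65% in size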
In short: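 Enzyme mix (125 nM NTMT1, 100 uM SAM) + compound, 15 min RT; + 1 uM SPKRIA, 30 min RT, dark; MTase-Glo reagent 30 min, detection solution 30 min; luminescence. % inhibition vs no-enzyme/DMSO controls, 4-parameter Hill fit.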

[15] = measured here: PEO1 parental Z-AUC

Phenylethanolamine N-methyltransferase (Homo sapiens), sequence (P11086 whole entry, looked up): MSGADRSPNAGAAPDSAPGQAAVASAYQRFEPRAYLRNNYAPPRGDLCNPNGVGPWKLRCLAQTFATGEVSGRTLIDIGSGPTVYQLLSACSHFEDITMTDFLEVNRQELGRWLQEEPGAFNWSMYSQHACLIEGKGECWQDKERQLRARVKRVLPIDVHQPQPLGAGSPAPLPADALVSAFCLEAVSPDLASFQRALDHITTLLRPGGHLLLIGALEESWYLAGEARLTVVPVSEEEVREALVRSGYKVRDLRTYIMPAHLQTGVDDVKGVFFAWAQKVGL
Cytochrome P450 2D6 (Homo sapiens), sequence (P10635 whole entry, looked up): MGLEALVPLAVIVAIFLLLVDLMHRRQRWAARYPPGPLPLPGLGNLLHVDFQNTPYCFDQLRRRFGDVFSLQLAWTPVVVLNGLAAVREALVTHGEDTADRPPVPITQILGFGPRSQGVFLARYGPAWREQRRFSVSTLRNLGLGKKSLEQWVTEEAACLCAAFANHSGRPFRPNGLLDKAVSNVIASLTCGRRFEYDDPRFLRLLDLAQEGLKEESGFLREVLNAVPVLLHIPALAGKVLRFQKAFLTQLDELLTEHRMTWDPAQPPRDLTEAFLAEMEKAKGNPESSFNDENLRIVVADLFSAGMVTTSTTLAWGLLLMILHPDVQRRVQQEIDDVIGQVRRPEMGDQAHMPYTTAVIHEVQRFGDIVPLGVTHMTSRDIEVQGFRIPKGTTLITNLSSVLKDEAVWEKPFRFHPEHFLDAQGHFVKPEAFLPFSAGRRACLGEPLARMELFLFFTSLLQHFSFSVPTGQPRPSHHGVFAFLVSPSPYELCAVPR
Cytochrome P450 2C9 (Homo sapiens), sequence (P11712 whole entry, looked up): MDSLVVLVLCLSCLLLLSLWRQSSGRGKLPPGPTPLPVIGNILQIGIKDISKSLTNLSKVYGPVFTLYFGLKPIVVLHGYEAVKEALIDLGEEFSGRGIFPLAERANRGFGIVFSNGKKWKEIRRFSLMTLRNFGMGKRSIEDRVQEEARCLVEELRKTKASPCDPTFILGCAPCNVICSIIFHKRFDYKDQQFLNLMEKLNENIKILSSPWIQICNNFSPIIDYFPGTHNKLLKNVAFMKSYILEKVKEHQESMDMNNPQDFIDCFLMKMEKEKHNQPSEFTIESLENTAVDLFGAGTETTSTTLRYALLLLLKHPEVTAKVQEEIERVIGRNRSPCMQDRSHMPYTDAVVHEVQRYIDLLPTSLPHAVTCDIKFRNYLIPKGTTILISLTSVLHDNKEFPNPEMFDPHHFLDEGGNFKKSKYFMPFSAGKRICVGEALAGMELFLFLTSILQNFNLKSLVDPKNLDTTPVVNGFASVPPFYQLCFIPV
Catechol O-methyltransferase (Homo sapiens), sequence (P21964 whole entry, looked up): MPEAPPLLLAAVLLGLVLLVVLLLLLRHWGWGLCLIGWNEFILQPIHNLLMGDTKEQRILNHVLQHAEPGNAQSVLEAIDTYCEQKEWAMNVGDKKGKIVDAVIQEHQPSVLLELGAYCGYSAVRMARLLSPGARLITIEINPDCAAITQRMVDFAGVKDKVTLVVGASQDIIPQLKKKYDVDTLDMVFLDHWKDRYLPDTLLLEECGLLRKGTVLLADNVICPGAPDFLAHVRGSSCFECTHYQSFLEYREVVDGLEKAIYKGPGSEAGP
Nicotinamide N-methyltransferase (Homo sapiens), sequence (P40261 whole entry, looked up): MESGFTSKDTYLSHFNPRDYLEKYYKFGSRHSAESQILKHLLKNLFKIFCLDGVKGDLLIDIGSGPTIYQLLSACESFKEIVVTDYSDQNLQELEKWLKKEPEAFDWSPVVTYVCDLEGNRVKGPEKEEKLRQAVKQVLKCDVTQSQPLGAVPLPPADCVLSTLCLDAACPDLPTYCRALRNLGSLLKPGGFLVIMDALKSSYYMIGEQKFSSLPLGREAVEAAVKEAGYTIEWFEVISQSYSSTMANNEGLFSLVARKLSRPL
N-terminal Xaa-Pro-Lys N-methyltransferase 1 (Homo sapiens), sequence (Q9BV86 whole entry, looked up): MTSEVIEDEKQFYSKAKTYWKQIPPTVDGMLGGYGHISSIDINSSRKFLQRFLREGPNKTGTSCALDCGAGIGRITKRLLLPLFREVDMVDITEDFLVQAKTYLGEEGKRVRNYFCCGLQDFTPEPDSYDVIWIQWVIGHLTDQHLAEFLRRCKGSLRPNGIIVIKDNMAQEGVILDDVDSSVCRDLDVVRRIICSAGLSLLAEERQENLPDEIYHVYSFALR

## N#C[C@@H]1C[C@@H]2C[C@@H]2N1C(=O)[C@@H](N)C12CC3CC(CC(O)(C3)C1)C2
[1]
  Potency: inactive
[2]
  Potency: inactive
CAOV3
  Potency: inactive
SKOV3
  Potency: inactive

## Nc1ccc(N)c([N+](=O)[O-])c1
CAOV3
  Potency: inactive
SKOV3
  Potency: inactive
[3]; at 91.6 µM (top of the series), tumour line D
  activity, negative = cell killing: -23.5% (inactive)

## CCCCOc1ccc(-c2cncc(C(=O)NCc3cccnc3N3CCOCC3)c2)cc1Cl
[1]
  Potency: inactive
[4]
  Potency: 12 µM (active)
[5]
  Potency: 3.01 µM (active)
CAOV3
  Potency: inactive
SKOV3
  Potency: inactive

## c1ccc(-c2cnc(Nc3ccc(OCCN4CCCC4)cc3)s2)cc1
[6]
  Potency: 16.4 µM (active)
[1]
  Potency: inactive
[4]
  Potency: 10.7 µM (active)
CAOV3
  Potency: inactive
SKOV3
  Potency: 35.5 µM (active)

## C=CC(=O)N1CCN(C(=O)c2cc(-c3cc(Cl)ccc3Cl)c(Cl)cc2OC)CC1
[4]
  Potency: 19 µM (active)
[5]
  Potency: inactive
[7]
  activity: -10.7%
[8]
  activity change, negative = inhibition: -11.4%
[9]
  activity: -31.6%
[10]
  activity: -2.64%
NIH3T3
  max response: -20.9% (inactive)

## CO[C@@H]1[C@@H](O[C@H]2O[C@@H](C)[C@H](O[C@@H]3C[C@](C)(O)[C@H](O)[C@@H](C)O3)[C@@H](N(C)C)[C@@H]2O)[C@@H](CC=O)C[C@@H](C)[C@@H](O[C@H]2CC[C@H](N(C)C)[C@H](C)O2)/C=C/C=C/C[C@@H](C)OC(=O)C[C@H]1O
CAOV3
  Potency: inactive
SKOV3
  Potency: inactive

## CN(C)C(=O)c1cc2cnc(Nc3ccc(N4CCNCC4)cn3)nc2n1C1CCCC1
[6]
  Potency: inactive
[2]
  Potency: inactive
[4]
  Potency: inactive
[11]
  Z-AUC: 0.0269 (inactive)
[11]; [15]
  Z-AUC: 0.759
[11]; measured here: PEO4 Z-AUC
  Z-AUC: 0.126
CAOV3
  Potency: inactive
SKOV3
  Potency: inactive

## COc1c(N2CC3CCCNC3C2)c(F)cc2c(=O)c(C(=O)O)cn(C3CC3)c12 (stereo unspecified)
CAOV3
  Potency: inactive
SKOV3
  Potency: inactive

## Cc1cc(C)c(NC(=O)N(Cc2ccc3c(c2)Cc2ccccc2-3)C2CCCCCC2)c(C)c1
[4]
  Potency: inactive
[5]
  Potency: 6.01 µM (active)
[7]
  activity: -9.37%
[8]
  activity change, negative = inhibition: -11.3%
[9]
  activity: -15.8%
[10]
  activity: -14.1%
CAOV3
  Potency: inactive
SKOV3
  Potency: inactive

## Cc1cc(C)c(-c2csc(NC(=O)c3ccccc3)n2)c(C)c1
[1]
  Potency: inactive
NIH3T3
  Potency: 8.2 µM (active)
SKOV3
  Potency: 25.1 µM (active)

## CCN(CC)Cc1cccc(/C=C/c2nc3ccc(F)cc3c(=O)n2-c2ccccc2Cl)n1
[5]
  Potency: 19 µM (active)
CAOV3
  Potency: inactive
SKOV3
  Potency: 20 µM (active)

## CCNC(=O)[C@@H]1CCCN1C(=O)[C@H](CCCN=C(N)N)NC(=O)[C@H](CC(C)C)NC(=O)[C@@H](CC(C)C)NC(=O)[C@H](Cc1ccc(O)cc1)NC(=O)[C@H](CO)NC(=O)[C@H](Cc1c[nH]c2ccccc12)NC(=O)[C@H](Cc1cnc[nH]1)NC(=O)[C@@H]1CCC(=O)N1
[1]
  Potency: inactive
CAOV3
  Potency: inactive
SKOV3
  Potency: inactive
[3]; at 45.9 µM (top of the series), tumour line B
  activity, negative = cell killing: -5.52% (inactive)
[3]; at 45.9 µM (top of the series), tumour line D
  activity, negative = cell killing: 4.71% (inactive)
[3]; at 46 µM (top of the series), tumour line A
  activity, negative = cell killing: -26.4% (inactive)
[3]; at 46.1 µM (top of the series), tumour line C
  activity, negative = cell killing: 1.53% (inactive)

## CC1OC2O[C@H]3[C@@H](OCC(O)[C@H]3O)OC(=O)C34CCC(C)(C)CC3C3=CCC5C6(C)CC(O)C(OC7OC(CO)C(O)C(O)C7O[C@@H]7OC[C@H](OC(=O)CC(C)(O)CC(=O)OC1C(OC1OCC(O)C(O)C1O)C2O)[C@@H](O)[C@H]7O)C(C)(CO)C6CCC5(C)C3(C)CC4 (stereo partly specified)
NIH3T3
  max response: -22% (inactive)
CAOV3
  Potency: inactive

## CCC(=O)c1cc(-c2ccc(Cl)cc2)n(-c2ccc(S(N)(=O)=O)cc2)c1C
[1]
  Potency: inactive
CAOV3
  Potency: inactive

## CN(CC(=O)N(Cc1ccc(C2CCCCC2)cc1)c1ccc(C(=O)O)cc1)S(=O)(=O)c1c(F)c(F)c(F)c(F)c1F
[1]
  Potency: 2.51 µM (active)
[12]
  Potency: 2.78 µM (active)
[13]
  Potency: 7.39 µM (active)
[5]
  Potency: 16.9 µM (active)
NIH3T3
  Potency: 6.51 µM (active)
CAOV3
  Potency: 25.1 µM (active)
SKOV3
  Potency: 31.6 µM (active)

## Cc1cc(CN)cc(C)c1NC(=O)c1ccc(-c2cc(Cl)ccc2Cl)o1
[6]
  Potency: 20.6 µM (active)
CAOV3
  Potency: inactive
SKOV3
  Potency: inactive

## CNCCN(C)Cc1cn[nH]c1-c1ccc(OC2CC(OCCC3CCOCC3)C2)cc1 (stereo unspecified)
[2]
  Potency: inactive
[7]
  activity: 0.741%
[8]
  activity change, negative = inhibition: 7.78%
[9]
  activity: -3.1%
[10]
  activity: -1.61%
[11]
  Z-AUC: -0.683 (inactive)
[11]; [15]
  Z-AUC: -1
[11]; measured here: PEO4 Z-AUC
  Z-AUC: -0.979
NIH3T3
  max response: -20% (inactive)

## O=C(CC1NCCC[C@H]1O)Cn1cnc2cc(Br)c(Cl)cc2c1=O (stereo partly specified)
[1]
  Potency: inactive
CAOV3
  Potency: inactive
SKOV3
  Potency: inactive

## Cc1cc(CS(=O)(=O)c2ccccc2)cc(OCc2ccc(CN3CCC[C@@H]3CO)cc2)c1
[2]
  Potency: inactive
[14]
  Potency: inactive
[11]
  Z-AUC: 0.153 (inactive)
[11]; [15]
  Z-AUC: 0.253
[11]; measured here: PEO4 Z-AUC
  Z-AUC: 0.0408
NIH3T3
  Potency: 20.6 µM (active)

## CC1(C)SC2C(NC(=O)[C@H](NC(=O)N3CCNC3=O)c3ccccc3)C(=O)N2C1C(=O)O (stereo partly specified)
[1]
  Potency: inactive
CAOV3
  Potency: inactive
